Test results as given in PubChem BioAssay AID1932 (Vanderbilt High Throughput Screening Facility, 2009).
Calls of active or inactive are those of the source. How the calls were made is not given here.

Each molecule was assayed against Muscarinic acetylcholine receptor M1 (Rattus norvegicus) (UniProt P08482) (assay: M1 potentiation check of M4 PAM analogs – cell-based, ACh fold-shift, calcium mobilization, selectivity assay for M4 PAM project, SAR follow-up (AID 1932)). Details: rM1-expressing cells, ACh CRC fold-shift; series mostly up to 1 µM.
Muscarinic acetylcholine receptor M1 (Rattus norvegicus), sequence (P08482 whole entry, looked up): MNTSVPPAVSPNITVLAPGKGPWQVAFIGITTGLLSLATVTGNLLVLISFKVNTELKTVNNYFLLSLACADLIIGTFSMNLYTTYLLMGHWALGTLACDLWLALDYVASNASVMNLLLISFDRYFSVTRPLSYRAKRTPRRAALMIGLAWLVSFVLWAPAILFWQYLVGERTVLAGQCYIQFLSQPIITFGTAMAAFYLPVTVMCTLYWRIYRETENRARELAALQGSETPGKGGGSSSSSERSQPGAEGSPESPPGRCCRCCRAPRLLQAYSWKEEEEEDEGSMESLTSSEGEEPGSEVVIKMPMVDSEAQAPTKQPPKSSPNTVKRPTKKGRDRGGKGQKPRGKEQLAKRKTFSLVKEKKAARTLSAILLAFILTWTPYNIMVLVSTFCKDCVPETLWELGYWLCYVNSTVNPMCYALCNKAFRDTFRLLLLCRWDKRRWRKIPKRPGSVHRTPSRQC

outcome, inactive:
Cc1cc(OCCN2CCOCC2)nc2sc(C(=O)NC(C)(C)C)c(N)c12
Cc1cc(OCc2ccncc2)nc2sc(C(=O)NCc3cc(F)ccc3F)c(N)c12
COc1ccc(CNC(=O)c2sc3nc(OCc4ccncc4)cc(C)c3c2N)cc1
Cc1cc(OCc2ccncc2)nc2sc(C(=O)NCc3cccc(F)c3F)c(N)c12
